# According to the supplement of paper PMC8387472:
# Tests used:
# Settings in all cases: mESC; 2uM; 72 h treatment, harvest day 5
# [1] = compound: O=c1cc(N2CCOCC2)oc2c(-c3ccc4c(c3)OCCO4)csc12; assay: fraction of edited reads among all mapped reads; higher = more Cas9 editing
# Mercaptopurine (6-MP) = compound: S=c1[nH]cnc2nc[nH]c12 [Mercaptopurine (6-MP)]; assay: as above
# [2] = compound: S=c1nc[nH]c2nc[nH]c12 [6-Mercaptopurine (6-MP) Monohydrate]; assay: as above
# [3] = compound: CC(=O)O/N=C1\C(=O)N(Cc2cc(Cl)ccc2Cl)c2ccc(Cl)cc21; assay: fraction of microhomology deletions among edited reads; higher = more MH deletions
# [4] = compound: CC(C)(C#N)c1ccc(N2C(=O)OCc3cnc4ccc(-c5cnc6ccccc6c5)cc4c32)cc1; assay: as above
# [5] = compound: CCCCOc1c(C(=O)c2c(F)cc(C)cc2F)c[nH]c2nncc1-2; assay: as above
# [6] = compound: CCN1CCN(CC(=O)Nc2ccc(-c3cccc4c(=O)cc(N5CCOCC5)oc34)c3sc4ccccc4c23)CC1; assay: as above
# [7] = compound: CCc1c2c(nc3ccc(OC(=O)N4CCC(N5CCCCC5)CC4)cc13)-c1cc3c(c(=O)n1C2)COC(=O)[C@]3(O)CC [Irinotecan HCl Trihydrate]; assay: as above
# [8] = compound: CCn1c(=O)c(-c2ccc(Cl)cc2Cl)cc2cnc(Nc3ccc(N4CCNCC4)c(F)c3)nc21; assay: as above
# [9] = compound: CNc1ccc([N+](=O)[O-])c(Nc2ccc3[nH]ncc3c2)n1; assay: as above
# Rifapentine = compound: CO[C@H]1/C=C/O[C@@]2(C)Oc3c(C)c(O)c4c(O)c(c(/C=N/N5CCN(C6CCCC6)CC5)c(O)c4c3C2=O)NC(=O)/C(C)=C\C=C\[C@H](C)[C@H](O)[C@@H](C)[C@@H](O)[C@@H](C)[C@H](OC(C)=O)[C@@H]1C [Rifapentine]; assay: as above
# [10] = compound: COc1ccccc1-c1cc(Nc2cccc(CS(N)(=O)=O)c2)ncn1; assay: as above
# [11] = compound: C[C@@H]1CN(CC(=O)Nc2ccc3c(c2)Cc2cccc(-c4cc(=O)cc(N5CCOCC5)o4)c2S3)C[C@H](C)O1; assay: as above
# [12] = compound: Cc1cc(C)nc(SCC(=O)Nc2ncc(Cc3cccc4ccccc34)s2)n1; assay: as above
# [13] = compound: Cc1cccc(CC(=O)N2CCc3c2ccc(-c2cn(C)c4ncnc(N)c24)c3F)n1; assay: as above
# [14] = compound: NC(=O)c1ccc2nc(-c3ccc(Oc4ccc(Cl)cc4)cc3)[nH]c2c1 [Chk 2 inhibitor II (BML-277)]; assay: as above
# Tucidinostat (Chidamide) = compound: Nc1cc(F)ccc1NC(=O)c1ccc(CNC(=O)/C=C/c2cccnc2)cc1 [Tucidinostat (Chidamide)]; assay: as above
# Pemetrexed = compound: Nc1nc2[nH]cc(CCc3ccc(C(=O)N[C@@H](CCC(=O)O)C(=O)O)cc3)c2c(=O)[nH]1 [Pemetrexed]; assay: as above
# [15] = compound: Nc1ncnc2c1c(-c1cnc3[nH]ccc3c1)nn2C1CCCC1; assay: as above
# [16] = compound: O=C(c1cccc(Cl)c1F)N1CCN(Cc2cccc(Nc3nccs3)n2)CC1; assay: as above
Target,fraction of edited reads among all mapped reads [1],fraction of edited reads among all mapped reads (Mercaptopurine (6-MP)),fraction of edited reads among all mapped reads [2],fraction of microhomology deletions among edited reads [3],fraction of microhomology deletions among edited reads [4],fraction of microhomology deletions among edited reads [5],fraction of microhomology deletions among edited reads [6],fraction of microhomology deletions among edited reads [7],fraction of microhomology deletions among edited reads [8],fraction of microhomology deletions among edited reads [9],fraction of microhomology deletions among edited reads (Rifapentine),fraction of microhomology deletions among edited reads [10],fraction of microhomology deletions among edited reads [11],fraction of microhomology deletions among edited reads [12],fraction of microhomology deletions among edited reads [13],fraction of microhomology deletions among edited reads [14],fraction of microhomology deletions among edited reads (Tucidinostat (Chidamide)),fraction of microhomology deletions among edited reads (Pemetrexed),fraction of microhomology deletions among edited reads [15],fraction of microhomology deletions among edited reads [16]
"33.0 (DMSO control at this site: 1-bp insertion 0.008, MH deletion 0.771, edited 0.112) CATTAAGAGCAGCTGCCGGCCCCCAAGTGGACAGAGCTGGCCCTGCTGATTCAACAGTGCA",0.0578,0.144,0.0975,0.714,0.71,0.717,0.76,0.741,0.716,0.727,0.724,0.681,0.583,0.722,0.732,0.712,0.706,0.682,0.708,0.688
"34.0 (DMSO control at this site: 1-bp insertion 0.184, MH deletion 0.385, edited 0.103) ATTATAGGACCCTGAGGGAGCAGAGATGTGGGAATGGGGGCCGAGCCAATTGTGATGTAAG",0.0512,0.114,0.0949,0.51,0.538,0.496,0.585,0.527,0.53,0.524,0.567,0.502,0.342,0.517,0.483,0.486,0.409,0.413,0.39,0.39
"29.0 (DMSO control at this site: 1-bp insertion 0.084, MH deletion 0.745, edited 0.133) TTGATGAACTTCCTCTTCTTCTCATGTCTCCGGTCTCCGGTAGGCCACGTGCATGGCCACT",0.0905,0.171,0.127,0.727,0.728,0.734,0.773,0.719,0.757,0.738,0.751,0.667,0.482,0.692,0.702,0.741,0.686,0.691,0.696,0.662
"43.0 (DMSO control at this site: 1-bp insertion 0.134, MH deletion 0.714, edited 0.104) AGTTTAACTTACTCCGGCCAAAAAAGAACTGCACCTCTGGAGCGGGTTAGTGGTGGTGGTA",0.0695,0.165,0.114,0.72,0.687,0.69,0.711,0.676,0.77,0.703,0.683,0.663,0.698,0.639,0.717,0.677,0.68,0.625,0.662,0.686
"19.0 (DMSO control at this site: 1-bp insertion 0.121, MH deletion 0.101, edited 0.057) TCTGCAGGGGTCGGAACCCGGGGGCTAGGGCTATCCCGGGGGCTAGGGCTATTAGCGAACC",0.0353,0.0901,0.0729,0.203,0.175,0.215,0.187,0.222,0.147,0.197,0.243,0.149,0.0547,0.209,0.212,0.207,0.188,0.187,0.202,0.177
"20.0 (DMSO control at this site: 1-bp insertion 0.349, MH deletion 0.138, edited 0.084) TACAGGTGTAGACTGGTTACGTGGCTGCGGAATTGACTGGTTACGTGGCTGCGGAATTTTG",0.0465,0.111,0.082,0.235,0.239,0.174,0.285,0.222,0.12,0.136,0.246,0.159,0.0478,0.203,0.191,0.203,0.215,0.263,0.133,0.125
"30.0 (DMSO control at this site: 1-bp insertion 0.074, MH deletion 0.67, edited 0.142) GAGCTGGCATGAGTATTTGTGCCACATGGCTCCCACATGGCTCCACATGCAAGTTTGAAAC",0.0819,0.165,0.115,0.699,0.725,0.723,0.761,0.727,0.708,0.699,0.684,0.599,0.335,0.69,0.586,0.67,0.607,0.644,0.635,0.638
"0.0 (DMSO control at this site: 1-bp insertion 0.463, MH deletion 0.339, edited 0.14) AGGATTACCGAGACCTACGCGAACCGAAATCGCTGTCCGGTGCGCAAGCAGGGCTGGCGTC",0.0913,0.181,0.128,0.346,0.314,0.312,0.552,0.345,0.394,0.304,0.37,0.294,0.108,0.304,0.291,0.331,0.275,0.346,0.23,0.201
8.0 GCATGCGTGTTTTGGGACAATGTAGTATACATTTGGGAGGCTCTCAGCTTTTCCCAATAAA,,,0.017,0.107,0.0584,0.0574,,,,,,,,0.0765,,,0.0826,0.127,0.0866,
15.0 GCGCCTCCAATGACCCAGTGGGATCCTACTCCATAATGGGATCCTGGGGATTCCTCGCTCC,,,0.132,0.354,0.378,,,,,,0.426,,,0.39,,,0.289,,,
